Where a chain is given by its changes, count along the chain named. Whole data set: some 24,000 sequences, median “enrichment r” near 0.99, cut for the highest 2% near 3.7. The full list was thinned out, with the highest values kept by preference.
T1: UNK ZnF1-3 (human, UniProt Q9C0B0 31-174)
T1 sequence: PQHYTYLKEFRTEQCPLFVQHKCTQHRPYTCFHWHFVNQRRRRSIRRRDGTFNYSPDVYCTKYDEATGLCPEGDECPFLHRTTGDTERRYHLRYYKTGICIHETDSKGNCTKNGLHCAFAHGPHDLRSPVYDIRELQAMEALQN

B1: chr12:111890518:111890519:-_ENSG00000204842_ENST00000389154|hu_hu|FALSE|FALSE (ssRNA)
RNA: GGGAGUUCUACAGUCCGACGAUCUUGGAUGUUACAAGAAAUCAACAUAUAUAUUUUAAAAACAAAAUAAAUGAAAUUCUAGUUUUCUGUGCUUCCAGUUGGUAGAAGCAGUAGAAGGGAGGAGGGAAUUUGGCCUUUCGGUUCCAACAGAGGAUUGAGCAUCA
B2: chr15:57879074:57879075:-_ENSMUSG00000022361_ENSMUST00000070143|mus_hu|FALSE|FALSE (ssRNA)
RNA: GGGAGUUCUACAGUCCGACGAUCCAGCUGUCUGAGUGAGGAAAUCAGCUACAUUGCAGCAUUUUGGAAUUACUAAUAAAGCUAUAGUUAAAAAAUAAAAAGUUUAUAAAAAUGAAAGCAGCAUGCAUAUUCAAGGCUUUUUCACAACAGAGGAUUGAGCAUCA
B3: chr15:57879074:57879075:-_ENSMUSG00000022361_ENSMUST00000070143|mus_hu|motif|central (ssRNA)
RNA: B2 RNA with U82G, A83G
B4: chr6:136509389:136509390:+_ENSMUSG00000030213_ENSMUST00000032335|mus_hu|FALSE|FALSE (ssRNA)
RNA: GGGAGUUCUACAGUCCGACGAUCAAUAUUAUUAUCAGCUUUAUUUUUCUCAUCCAAUGAGUCUUUACUCUGAAUUUGCUCUAAUUUUUCAUCAGCUCCAUUUUUUUCAAGAAAAUCAUCAUCUUUAUUGCUACUUGGUUCUAUCAACAGAGGAUUGAGCAUCA
B5: chr12:98991669:98991670:+_ENSG00000075415_ENST00000552981|hu_mus|motif|central (ssRNA)
RNA: GGGAGUUCUACAGUCCGACGAUCGAAUCCAUUAAAUAUGCCUUUGUACUUCUGAGGGUCCACCUGCAUGCGGCACUUUACGGAGUCCAGGGGAACAACAGCAGUGUGUGUCAGCCCACAACUUAAGACCCCACCAAAGCCACACAACAGAGGAUUGAGCAUCA
B6: chr4:115894766:115894767:+_ENSMUSG00000028698_ENSMUST00000030464|mus_hu|mus_mus_mus_hu_True|1_98 (ssRNA)
RNA: GGGAGUUCUACAGUCCGACGAUCUUCCACACGGAAAGUACUUGGGGGUUUUCCAACGGCCAGUACCAGUCCGGCCAAACUACCCGAACAGGGUCCUCCCCCUCUCUCCUACAGAACACAACAAAAUGCCCCCGAACCCCGAACCAACAGAGGAUUGAGCAUCA
B7: chr2:69705335:69705336:+_ENSMUSG00000068882_ENSMUST00000090852|mus_mus|FALSE|FALSE (ssRNA)
RNA: GGGAGUUCUACAGUCCGACGAUCUUGGCCUUUAUCGUCUAGCCAUUCUUUUAUAUCAUCAAGGGUGGCGUCAGUUGGGAAACCUUUAAUAUAAACAGAUCUGUUUUUUACAUCAUUCUUAUACUCAUCCGUCACUUCAGGGAGCAACAGAGGAUUGAGCAUCA
B8: chr8:124405102:124405103:-_ENSMUSG00000040010_ENSMUST00000045557|mus_mus|motif|central (ssRNA)
RNA: GGGAGUUCUACAGUCCGACGAUCCCCAAAAAAACAAAAAGCCUCACAAAACAGCAGACCUCUGUACCCCCCCCCCAGUCGGAUGUAACAGGCUAGCCAUUAAUACAAUAGUAAAAGACAUUAUAACCACAGCACUAUCUCAGGCAACAGAGGAUUGAGCAUCA
B9: chr13:41369856:41369857:+_ENSMUSG00000091264_ENSMUST00000165561|mus_hu|FALSE|FALSE (ssRNA)
RNA: GGGAGUUCUACAGUCCGACGAUCGCACUUCAUUCUUGUACAAAGCAGGUAACACUAAACAGGAAGGUUGUUUAAUUCACAUCUCUUCUCCCUGGUAAACACUCAGCCCAGAGUUCAGUUGAGACAAACACGGAAACCUGGCAACAACAGAGGAUUGAGCAUCA
B10: chr8:122087627:122087628:-_ENSMUSG00000034189_ENSMUST00000036049|mus_mus|motif|central (ssRNA)
RNA: GGGAGUUCUACAGUCCGACGAUCGCAUUAAAGGCGUGAGCCCCCACGCCCAGCCUGAGGAACAUCUUGAAAGCCAAUACGGUAAUCAGUCACCUGUAAAAGGAAAACAGGUGACUUCUCAAAAAAAAAAAAAAAAGAAAGAAACAACAGAGGAUUGAGCAUCA
B11: chr8:122087627:122087628:-_ENSMUSG00000034189_ENSMUST00000036049|mus_mus|FALSE|FALSE (ssRNA)
RNA: B10 RNA with G80U, G81A
B12: chr1:23884524:23884525:-_ENSG00000117318_ENST00000374561|perfect_dup|FALSE|FALSE (ssRNA)
RNA: GGGAGUUCUACAGUCCGACGAUCUUUAAUAUACAUCGCAUUGUUACAGAAAGUCACCUUCCUGUAAAAAAGGUACAAAACCUAUAUACUCUAUUAUAGAGUUCAUAAAUCAGGGCAACAGAACCUUUCUCCAAGGAGACCAGACAACAGAGGAUUGAGCAUCA
B13: chr12:48362563:48362564:+_ENSG00000134291_ENST00000256686|hu_hu|hu_hu_hu_mus_False|98_108 (ssRNA)
RNA: GGGAGUUCUACAGUCCGACGAUCUCCGAAGGGUGAAUCAAGCCCCACUUGCGGGGGAAACUGUAAUCACUUUGUAUGGGGAAGGAAAAGAAACGCCAAAAACUUUCCAAAAAGCGGGGGUGGGGUGAGGCGGGAGGGGGAGGUCAACAGAGGAUUGAGCAUCA

Each binder was assayed against T1, UNK ZnF1-3 (assay: nsRBNS (natural sequence RNA bind-n-seq); RBNS binding buffer (assumed for nsRBNS): 25 mM Tris pH 7.5, 150 mM KCl, 3 mM MgCl2, 0.01% Triton X-100, 500 ug/ml BSA, 20 U/ml SUPERase-In, 4 C; UNK is unkempt and MSI1 is Musashi-1; names of the RNAs are library labels; protein concentration not given here; high values mean tight binding).

Going from B1 to B2, the binding signal rises from 1.07 enrichment R to 7.31 enrichment R.

Going from B3 to B4, the binding signal falls from 6.18 enrichment R to 0.334 enrichment R.

Going from B5 to B6, the binding signal rises from 1.12 enrichment R to 1.29 enrichment R.

Compared with B7, B8 is higher in binding signal: 1.08 enrichment R for the first, 2.38 enrichment R for the second.

Compared with B9, B10 is higher in binding signal: 1.42 enrichment R for the first, 4.56 enrichment R for the second.

Going from B11 to B12, the binding signal falls from 5.88 enrichment R to 0.848 enrichment R.

B13 was tested, and the binding signal was 1.98 enrichment R.
